Experimental data published in PubChem BioAssay AID1159580 (chemical genetic matrix, 2015).
About 2,000 (36%) of roughly 5,500 compounds were called active. About 18% were inconclusive and are not listed. No stated cut-off is given here; in the data, active means normalized growth mostly below about 0.91 (no sharp cut-off); inconclusive means no clear call, values can overlap the other calls; inactive means mostly above about 0.92. This is one part of the list.

Experiment: chemical genetic growth profiling, strain panel (AID 1159580);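 further: tested at 20 µM; growth read once vehicle control cultures reached saturation at 30 °C; 1 = growth at the plate median or of vehicle wells; lower values mean less growth of the strain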
Details: S. cerevisiae deletion strains, growth OD

Measured: normalized growth

C[N+]1(C)C[C@H](O)[C@H](C(=O)[O-])C1
inactive: locus YAL013W, strain DEP1, hits give low values 1.01 | locus YAL021C, strain ccr4, hits give low values 0.996 | locus YAL026C, strain drs2, hits give low values 1.03 | locus YAL030W, strain snc1, hits give low values 1.01 | locus YBL061C, strain skt5, hits give low values 1.01 | locus YBR009C, strain hhf1, hits give low values 1.05 | locus YBR021W, strain FUR4, hits give low values 1.01 | locus YBR023C, strain chs3, hits give low values 1.02 | locus YBR171W, strain sec66, hits give low values 1.03 | locus YBR229C, strain ROT2, hits give low values 1.01 | locus YBR231C, strain swc5, hits give low values 1.02 | locus YBR279W, strain paf1, hits give low values 1.01 | locus YCL011C, strain gbp2, hits give low values 1.02 | locus YCL016C, strain dcc1, hits give low values 1.02 | locus YCL029C, strain bik1, hits give low values 0.996 | locus YCL061C, strain MRC1, hits give low values 1.02 | locus YCL069W, strain vba3, hits give low values 1.01 | locus YCR088W, strain abp1, hits give low values 1.01 | locus YDL005C, strain med2, hits give low values 1.01 | locus YDL035C, strain GPR1, hits give low values 1.01 | locus YDL040C, strain nat1, hits give low values 1.01 | locus YDL074C, strain BRE1, hits give low values 1.02 | locus YDL101C, strain DUN1, hits give low values 1.02 | locus YDL134C, strain PPH21, hits give low values 1.01 | locus YDL185W, strain tfp1, hits give low values 0.995 | locus YDL192W, strain arf1, hits give low values 1 | locus YDR001C, strain nth1, hits give low values 1.01 | locus YDR069C, strain doa4, hits give low values 1.03 | locus YDR101C, strain arx1, hits give low values 0.988 | locus YDR137W, strain rgp1, hits give low values 1.01 | locus YDR150W, strain NUM1, hits give low values 1.01 | locus YDR159W, strain sac3, hits give low values 1.02 | locus YDR162C, strain NBP2, hits give low values 1.01 | locus YDR195W, strain ref2 1.03 | locus YDR297W, strain sur2, hits give low values 1.01 | locus YDR318W, strain mcm21, hits give low values 1.01 | locus YDR334W, strain swr1, hits give low values 1.02 | locus YDR335W, strain msn5, hits give low values 1.01 | locus YDR388W, hits give low values 1.01 | locus YDR392W, strain spt3, hits give low values 0.996 | locus YDR502C, strain sam2, hits give low values 0.994 | locus YEL003W, strain gim4, hits give low values 1.02 | locus YEL037C, strain rad23, hits give low values 1.01 | locus YEL061C, strain CIN8 (second series), hits give low values 1.01 | locus YEL061C, strain CIN8, hits give low values 1 | locus YER015W, strain faa2, hits give low values 1.01 | locus YER016W, strain bim1, hits give low values 1.01 | locus YER110C, hits give low values 0.992 | locus YER111C, strain swi4, hits give low values 1.02 | locus YER155C, strain BEM2 (second series), hits give low values 1.05 | locus YER155C, strain BEM2, hits give low values 1 | locus YER167W, strain BCK2, hits give low values 1.01 | locus YFR010W, strain ubp6, hits give low values 1.02 | locus YGL078C, strain dbp3, hits give low values 0.999 | locus YGL086W, strain mad1, hits give low values 0.968 | locus YGL167C, strain pmr1, hits give low values 1.02 | locus YGL173C, strain kem1, hits give low values 1.02 | locus YGL227W, strain vid30, hits give low values 1.01 | locus YGL240W, strain doc1, hits give low values 1.04 | locus YGL248W, strain PDE1, hits give low values 1.01 | locus YGL253W, strain hxk2, hits give low values 1.03 | locus YGR078C, strain PAC10, hits give low values 1.01 | locus YGR135W, strain pre9, hits give low values 1 | locus YGR229C, strain SMI1, hits give low values 1.01 | locus YGR252W, strain gcn5, hits give low values 0.992 | locus YHR013C, strain ard1, hits give low values 0.999 | locus YHR027C, strain rpn1, hits give low values 1.01 | locus YHR030C, strain SLT2, hits give low values 1.01 | locus YHR079C, strain IRE1 (second series), hits give low values 1 | locus YHR094C, strain hxt1, hits give low values 0.993 | locus YHR129C, strain ARP1, hits give low values 1.01 | locus YHR142W, strain chs7, hits give low values 0.98 | locus YHR200W, strain rpn10, hits give low values 0.995 | locus YIL066C, strain RNR3, hits give low values 1.01 | locus YIL073C, strain SPO22, hits give low values 1.1 | locus YIL125W, strain kgd1, hits give low values 0.996 | locus YIR030C, strain dcg1, hits give low values 0.995 | locus YJL092W, strain hpr5, hits give low values 1.01 | locus YJL095W, strain BCK1 (second series), hits give low values 1.01 | locus YJL095W, strain BCK1, hits give low values 1.01 | locus YJL115W, strain asf1, hits give low values 1.02 | locus YJL129C, strain trk1, hits give low values 1.01 | locus YJL134W, strain LCB3, hits give low values 1 | locus YJL154C, strain vps35, hits give low values 1.01 | locus YJL164C, strain tpk1, hits give low values 1.01 | locus YJL166W, strain qcr8, hits give low values 1.01 | locus YJL168C, strain set2, hits give low values 1 | locus YJL187C, strain SWE1 (second series), hits give low values 1.02 | locus YJL187C, strain SWE1, hits give low values 1.01
